According to PubChem BioAssay (NCI):
The panel holds about 79,000 compounds, 15% with a hit somewhere; the sample as a whole holds those more often. The source made the active and inactive calls. No stated cut-off is given here; in the data, active means growth inhibition above about 70%; inactive means the rest.

Experiment: NCI Yeast Anticancer Drug Screen. Data for the rad50 strain (AID 155);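 further: 0% = growth of vehicle-only cultures of the same strain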
Settings: S. cerevisiae rad50 strain growth inhibition; at 50.0 µM; active compounds read high
Outline: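 Cells are treated with compound, grown, and their growth is then scored against vehicle-only cultures of the same repair-deficient yeast strain.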

Row | Compound | growth inhibition
1 | CC(CN(C)C)C(=O)/C=C/c1c(Cl)cccc1Cl (stereo not given) | 86.7% (active)
2 | COc1ccc(C(=O)c2cc(Br)ccc2O)cc1 | 89.3% (active)
3 | COc1cccc(OC)c1C(=O)/C=C/c1ccccc1 | 66.7% (inactive)
4 | S=C(Nc1ccc(Cl)c(Cl)c1)SC1CCCCC1 | 47.2% (inactive)
5 | Cc1sc(N=Nc2c(O)[nH]c3ccccc23)nc1-c1ccccc1 | -2% (inactive)
6 | O=C(NC(c1ccccc1)N1CCOCC1)c1ccccc1 (stereo not given) | 99% (active)
7 | Cc1nc2ccc3c(ccc4nc(C)c(N=Nc5ccc(C(=N)N)cc5)c(O)c43)c2c(O)c1N=Nc1ccc(C(=N)N)cc1 | 93.8% (active)
8 | CN(C)CCNC(=O)C(c1ccccc1)c1ccccc1 | 63.1% (inactive)
9 | CCOc1ccc(C(=O)CCN2CCOCC2)cc1 | 77.5% (active)
10 | O=S(Nc1ccccc1Br)c1ccccc1 (stereo not given) | 22.2% (inactive)
11 | CSC(=S)N/N=C(\C)c1ccc[nH]1 | 83.8% (active)
12 | Cc1ccc(Cl)cc1NN | 96.5% (active)
13 | C[C@]12CC[C@H](O)C[C@@H]1CC[C@@H]1[C@@H]2CC[C@]2(C)[C@@H](c3cc(C(F)(F)F)n[nH]3)CC[C@@H]12 | 89.8% (active)
14 | CCCOC(=O)C(S)C(S)C(=O)OCCC (stereo not given) | 11.1% (inactive)
15 | CCC(C)(C)c1cc(Br)c(NS(=O)(=O)c2ccc(NC(C)=O)cc2)c(Br)c1 | -6.75% (inactive)
16 | Cn1c2c(c3nc(N)nc(N)c3c1=O)CCc1ccccc1-2 | 72.8% (active)
17 | Cc1ccc(C(O)CCN2CCOCC2)c(C)c1 (stereo not given) | 81.5% (active)
18 | COC(=O)CCCC(=O)NC1=C(Nc2ccccc2)C(=O)c2ccccc2C1=O | 45.5% (inactive)
19 | Oc1cc(Br)cc2cccnc12 | 87.7% (active)
20 | COC(=O)Cc1cn[nH]c1C(=O)OC | 9.2% (inactive)

Row | Compound | growth inhibition
21 | O=C1CCCCCCC2=C1C(Sc1ccccc1)CC2 (stereo not given) | 78.8% (active)
22 | CC/C(=C1\C=CC(=O)S1)C(CC)c1ccc(OC(C)=O)cc1 (stereo not given) | 99.2% (active)
23 | COc1ccc(C2=C(Cl)C(=O)N(c3ccc(C)cc3)C(=O)C2(Cl)Cl)cc1 | 83.3% (active)
24 | CN(C)C1C[C@@H](O[Si](C)(C)C(C)(C)C)C=C1S(=O)(=O)c1ccccc1 (stereo not given in full) | 44.8% (inactive)
25 | NC(=O)C(=O)N/N=C/c1ccc([N+](=O)[O-])o1 | 32.4% (inactive)
26 | O=C(O)C1CCC(CC2CC3CCC2C3)CC1 (stereo not given) | 74.7% (active)
27 | CCCCCCCCCCCCOCC[N+](CCO)(CCO)Cc1ccccc1 | 99.3% (active)
28 | Cc1cc(C)cc([C@H](C)N=Cc2cc(Br)ccc2O)c1 | 96% (active)
29 | C=CC1(c2ccc(OC)cc2)OCCCO1 | 89.7% (active)
30 | CC(C)CCOC(=O)c1ccc(O)cc1.[Zn+2] | 76.1% (active)
31 | C/C=C/C=C\C1OC(O)([C@H](CC)C(=O)NC/C=C/C=C(\C)[C@H](OC)C(C)C2OC(\C=C/C=C/C=C(\C)C(=O)c3c(O)ccn(C)c3=O)[C@H](O)[C@@H]2O)C(O)C(O)C1(C)C (stereo not given in full) | 35.5% (inactive)
32 | O=c1cccccc1[O-].O=c1cccccc1[O-].O=c1cccccc1[O-].[Dy+3] | 92.8% (active)
33 | CCCC(=O)Oc1ccc(-c2ccc(Br)cc2)cc1 | 92.8% (active)
34 | Oc1c(Cl)c(Cl)c(O)c2c1CCCC2 | 99.3% (active)
35 | Clc1nc(Cl)nc(N2CCCc3ccccc32)n1 | 69.1% (inactive)
36 | CC[C@H]1CN2CCc3cc(OC)c(OC)cc3[C@@H]2C[C@@H]1C[C@H]1NCCc2cc(OC)c(OC)cc21 | -7.4% (inactive)
37 | S=C(NCCc1ccccc1)N/N=C/c1ccc(Cl)cc1 | 85.7% (active)
38 | O=C(O)Cc1ccc2c(c1O)C(=O)c1ccccc1C2=O | 89.3% (active)
39 | CC1CCN(C(=S)NNC(C)c2cc3ccccc3cn2)CC1 (stereo not given) | 82.5% (active)
40 | Cc1c[nH]c(C(=O)O)c1-c1ccc2c(-c3ccccc3)nc3ccccc3n12 | 82.8% (active)
